The source of these data is PubChem BioAssay (NCATS).

Records with an inconclusive call do not appear. Activity calls are given as the source filed them. Calls come from the whole dose curve; as a rule, active = well fitted inhibition curve with a large enough effect; inconclusive = small, poorly fitted or top-dose-only effect; inactive = flat fitted curve, though single readings scatter.

What all share (experiment): qHTS profiling for inhibitors of Plasmodium falciparum proliferation (AID 504749); note: nearly all actives have a fitted effect of over 60% in size
Common to all, as to details: P. falciparum in erythrocytes, SYBR Green DNA, 72 h; series mostly up to 28.7 µM
For orientation: Quantitative high-throughput screening tests each substance at several concentrations.

The subject of experiment [1] is CP238. Put shortly:
(§1)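 Each compound contacts P. falciparum-infected red blood cells for 72 h at 37 C; lysis buffer (Tris, EDTA, saponin, Triton X, SYBR Green I) is added and fluorescence measured next morning; values normalized to controls.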

For experiment [2], the system named is CP247. The gist of the method: as §1
Experiment [3] deals with CP250. Put shortly:
as §1

Experiment [4] concerns CP252. The gist of the method:
as §1

The subject of experiment [5] is CP256. The gist of the method:
as §1

Experiment [6] relates to CP260. Put shortly:
as §1

Experiment [7] relates to CP262. Put shortly: as §1
Experiment [8] has as its system CP265. Put shortly: as §1
For experiment [9], the system named is CP266. Put shortly:
as §1

Experiment [10] concerns CP268. Put shortly:
as §1

The subject of experiment [11] is CP269. Put shortly: as §1
In experiment [12] the test system is CP286. The gist of the method: as §1
The subject of experiment [13] is CP291. Put shortly: as §1
Experiment [14] concerns CP297. Put shortly:
as §1

In experiment [15] the test system is CP305. The gist of the method:
as §1

The test system of experiment [16] is CP315. Put shortly:
as §1

Experiment [17] has as its system CP325. The gist of the method: as §1
Experiment [18] has as its system CP329. Put shortly: as §1
Experiment [19] has as its system CP335. The gist of the method:
as §1

Experiment [20] relates to DFO2036. Put shortly: as §1
Potency is the fitted concentration of half-maximal effect.

For the molecule `CC(=O)N(O)CCCCCNC(=O)CCC(=O)N(O)CCCCCNC(=O)CCC(=O)N(O)CCCCCN`, the Potency entry in experiment [1], in experiment [2], in experiment [3], in experiment [4], in [5] and in experiment [6] was “inactive” in each case. The Potency result in experiment [7], in experiment [8], in [9], in [10], in [11] and in experiment [12] was “inactive” throughout. In addition, the Potency result in [13], in [14], in [15], in experiment [16], in experiment [17] and in experiment [18] was “inactive” in each case. Further, the Potency entry in experiment [19] and in experiment [20] was “inactive” throughout.
Regarding `O=C1CCC(c2ccc(-n3ccnc3)cc2)=NN1`, the Potency entry in experiment [1], in [2], in experiment [3], in experiment [4], in [5] and in [6] was “inactive” each time. For the same molecule, the Potency result in experiment [7], in experiment [8], in experiment [9], in experiment [10], in experiment [11] and in experiment [12] was “inactive” in each case. Further, the Potency entry in [13], in [14], in experiment [15], in [16], in experiment [17] and in [18] was “inactive” each time. In addition, the Potency entry in experiment [19] and in [20] was “inactive” throughout.
With `O=c1ccc2ccccc2o1`, the Potency result in experiment [1], in [2], in experiment [3], in experiment [4], in experiment [5] and in experiment [6] was “inactive” in each case. In addition, the Potency entry in experiment [7], in experiment [8], in experiment [9], in experiment [10], in [11] and in experiment [12] was “inactive” throughout. Also, the Potency entry in [13], in experiment [14], in experiment [15], in [16], in [17] and in experiment [18] was “inactive” each time. Moreover, the Potency entry in experiment [19] and in experiment [20] was “inactive” throughout.
As for `O=C(CCN1CCC(c2ccccc2)C1)c1ccc2c(c1)OCCO2` (stereo not given), the Potency result in [1], in experiment [2], in experiment [3], in [4], in [5] and in experiment [6] was “inactive” throughout. For the same molecule, the Potency entry in experiment [7], in experiment [8], in experiment [9], in [10], in [11] and in [12] was “inactive” each time. The Potency entry in experiment [13], in experiment [14], in experiment [15], in experiment [16], in [17] and in [18] was “inactive” in each case. The Potency entry in experiment [19] and in [20] was “inactive” each time.
As for `NCCC(O)(P(=O)(O)O)P(=O)(O)O`, the Potency entry in experiment [1], in [2], in [3], in experiment [4], in experiment [5] and in [6] was “inactive” in each case. The Potency entry in [7], in [8], in experiment [9], in [10], in experiment [11] and in experiment [12] was “inactive” each time. For the same molecule, the Potency entry in experiment [13], in experiment [14], in experiment [15], in experiment [16], in experiment [17] and in experiment [18] was “inactive” throughout. For the same molecule, the Potency result in experiment [19] and in experiment [20] was “inactive” each time.
For `Nc1cc(Cl)c(NC2=NCCN2)c(Cl)c1`, the Potency entry in [1], in experiment [2], in experiment [3], in experiment [4], in [5] and in [6] was “inactive” throughout. The Potency result in [7], in [8], in experiment [9], in experiment [10], in experiment [11] and in experiment [12] was “inactive” in each case. The Potency result in [13], in [14], in [15], in [16], in experiment [17] and in experiment [18] was “inactive” each time. Moreover, the Potency entry in [19] and in [20] was “inactive” in each case.
Consider `O=C(COc1ccc(Cl)cc1)N1CCN(Cc2ccc3c(c2)OCO3)CC1`, for which the Potency entry in experiment [1], in [2], in experiment [3], in [4], in experiment [5] and in experiment [6] was “inactive” throughout. The Potency result in [7], in [8], in [9], in experiment [10], in experiment [11] and in experiment [12] was “inactive” each time. Besides, the Potency entry in experiment [13], in [14], in experiment [15], in experiment [16], in experiment [17] and in experiment [18] was “inactive” in each case. In addition, the Potency result in experiment [19] and in [20] was “inactive” each time.
With `COC(=O)[C@@H]1CC2=CC(=O)CC[C@]2(C)[C@@]23O[C@@H]2C[C@@]2(C)[C@@H](CC[C@@]24CCC(=O)O4)[C@H]13`, the Potency entry in experiment [1], in experiment [2], in experiment [3], in [4], in [5] and in experiment [6] was “inactive” throughout. Also, the Potency entry in experiment [7], in experiment [8], in experiment [9], in experiment [10], in experiment [11] and in experiment [12] was “inactive” throughout. In addition, the Potency result in experiment [13], in experiment [14], in [15], in [16], in [17] and in experiment [18] was “inactive” in each case. For the same molecule, the Potency result in experiment [19] and in [20] was “inactive” in each case.
On to `CCC(=O)c1c(O)cc(O)cc1O`, for which the Potency result in experiment [1], in experiment [2], in [3], in experiment [4], in [5] and in experiment [6] was “inactive” throughout. The Potency result in experiment [7], in [8], in experiment [9], in [10], in experiment [11] and in experiment [12] was “inactive” each time. In addition, the Potency result in [13], in experiment [14], in experiment [15], in experiment [16], in experiment [17] and in experiment [18] was “inactive” in each case. Moreover, the Potency result in experiment [19] and in [20] was “inactive” in each case.
`Nc1ccc(/C=C/c2ccc(N)cc2S(=O)(=O)O)c(S(=O)(=O)O)c1`: the Potency result in experiment [1], in experiment [2], in [3], in experiment [4], in experiment [5] and in [6] was “inactive” in each case. The Potency entry in experiment [7], in [8], in experiment [9], in experiment [10], in experiment [11] and in experiment [12] was “inactive” each time. The Potency result in experiment [13], in experiment [14], in [15], in [16], in experiment [17] and in experiment [18] was “inactive” each time. The Potency result in experiment [19] and in [20] was “inactive” throughout.
As for `Cc1c(N(C)CS(=O)(=O)O)c(=O)n(-c2ccccc2)n1C`, the Potency entry in [1], in experiment [2], in experiment [3], in experiment [4], in [5] and in [6] was “inactive” in each case. Moreover, the Potency entry in [7], in experiment [8], in experiment [9], in [10], in [11] and in [12] was “inactive” throughout. Besides, the Potency result in [13], in experiment [14], in experiment [15], in [16], in experiment [17] and in experiment [18] was “inactive” each time. For the same molecule, the Potency entry in [19] and in [20] was “inactive” in each case.
On to `CCCCOc1ccc(C(=O)CCN2CCCCC2)cc1`, for which the Potency entry in experiment [1], in experiment [2], in [3], in experiment [4], in experiment [5] and in experiment [6] was “inactive” each time. The Potency entry in experiment [7], in experiment [8], in [9], in experiment [10], in experiment [11] and in experiment [12] was “inactive” throughout. Besides, the Potency result in experiment [13], in experiment [14], in experiment [15], in experiment [16], in experiment [17] and in [18] was “inactive” throughout. Further, the Potency entry in [19] and in [20] was “inactive” each time.
For `CC[N+](CC)(CCNC(=O)C(=O)NCC[N+](CC)(CC)Cc1ccccc1Cl)Cc1ccccc1Cl`, the Potency in experiment [1] is 2.51 µM (active); in experiment [2], 3.55 µM (active); in [3], 2.51 µM (active); in [4], 4.47 µM (active); in experiment [5], 0.398 µM (active); in experiment [6], 1.58 µM (active). Moreover, the Potency is 0.849 µM (active) in experiment [7]; 0.562 µM (active) in [8]; 2.69 µM (active) in experiment [9]; 7.57 µM (active) in experiment [10]; 4.78 µM (active) in experiment [11]; 0.891 µM (active) in experiment [12]. Besides, the Potency in experiment [13] was 6.75 µM (active); in experiment [14], 2.69 µM (active); in experiment [15], 3.01 µM (active); in [16] it was 3.79 µM (active); in experiment [17], 3.38 µM (active); in experiment [18], 2.39 µM (active). Also, the results for the Potency in [19] and in experiment [20] were 2.69 µM (active) and 1.78 µM (active), respectively.
